Values joined by “and” are separate entries in the source; they are usually repeats but may differ in a detail not shown here. Equal entries are not always repeated. Hit rate of the full screen: of about 5,500 compounds, about 2,000 (36%) were called active. About 18% were inconclusive and are not listed. Cut-off read from the data, not from the text of the source: active = normalized growth mostly below about 0.91 (no sharp cut-off); inconclusive = no clear call, values can overlap the other calls; inactive = mostly above about 0.92. The list shows a part of the results.
Assay: chemical genetic growth profiling, strain panel (AID 1159580);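 note: tested at 20 µM; growth read once vehicle control cultures reached saturation at 30 °C; 1 = growth at the plate median or of vehicle wells; lower values mean less growth of the strain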
Settings: growth OD

Measured: normalized growth

NCCCNCCSP(=O)(O)O
inactive: S. cerevisiae deletion strains, locus YJR075W, strain HOC1, active compounds read low 1.01 | S. cerevisiae deletion strains, locus YKL009W, strain mrt4, active compounds read low 0.969 | S. cerevisiae deletion strains, locus YKL068W, active compounds read low 0.982 | S. cerevisiae deletion strains, locus YKL085W, strain MDH1 (second series), active compounds read low 0.985 | S. cerevisiae deletion strains, locus YKL085W, strain MDH1, active compounds read low 0.985 | S. cerevisiae deletion strains, locus YKL160W, strain elf1, active compounds read low 0.963 | S. cerevisiae deletion strains, locus YKL190W, strain CNB1, active compounds read low 0.988 | S. cerevisiae deletion strains, locus YKR001C, strain vps1, active compounds read low 0.986 | S. cerevisiae deletion strains, locus YKR026C, strain gcn3, active compounds read low 0.984 | S. cerevisiae deletion strains, locus YKR091W, strain srl3, active compounds read low 0.969 | S. cerevisiae deletion strains, locus YLL001W, strain dnm1, active compounds read low 0.954 | S. cerevisiae deletion strains, locus YLL026W, active compounds read low 0.972 | S. cerevisiae deletion strains, locus YLL041C, strain sdh2, active compounds read low 0.983 | S. cerevisiae deletion strains, locus YLR027C, strain aat2, active compounds read low 0.964 | S. cerevisiae deletion strains, locus YLR039C, strain RIC1, active compounds read low 0.974 | S. cerevisiae deletion strains, locus YLR058C, strain SHM2, active compounds read low 0.989 | S. cerevisiae deletion strains, locus YLR102C, strain apc9, active compounds read low 0.992 | S. cerevisiae deletion strains, locus YLR221C, strain rsa3, active compounds read low 0.952 | S. cerevisiae deletion strains, locus YLR258W, strain gsy2, active compounds read low 0.994 | S. cerevisiae deletion strains, locus YLR262C, strain YPT6 (second series), active compounds read low 0.96 | S. cerevisiae deletion strains, locus YLR262C, strain YPT6, active compounds read low 0.973 | S. cerevisiae deletion strains, locus YLR268W, strain sec22, active compounds read low 0.995 | S. cerevisiae deletion strains, locus YLR320W, strain mms22, active compounds read low 0.961 | S. cerevisiae deletion strains, locus YLR330W, strain CHS5, active compounds read low 0.989 | S. cerevisiae deletion strains, locus YLR342W, strain FKS1 (second series), active compounds read low 0.975 | S. cerevisiae deletion strains, locus YLR342W, strain FKS1, active compounds read low 0.979 | S. cerevisiae deletion strains, locus YLR357W, strain rsc2, active compounds read low 0.957 | S. cerevisiae deletion strains, locus YLR370C, strain arc18, active compounds read low 0.969 | S. cerevisiae deletion strains, locus YLR371W, strain rom2, active compounds read low 0.974 | S. cerevisiae deletion strains, locus YLR384C, strain iki3, active compounds read low 0.96 | S. cerevisiae deletion strains, locus YLR418C, strain cdc73, active compounds read low 1.01 | S. cerevisiae deletion strains, locus YML016C, strain PPZ1, active compounds read low 0.99 | S. cerevisiae deletion strains, locus YML032C, strain rad52, active compounds read low 0.978 | S. cerevisiae deletion strains, locus YML120C, strain ndi1, active compounds read low 0.964 | S. cerevisiae deletion strains, locus YML124C, strain tub3, active compounds read low 0.991 | S. cerevisiae deletion strains, locus YMR058W, strain fet3, active compounds read low 0.976 | S. cerevisiae deletion strains, locus YMR078C, strain ctf18, active compounds read low 0.981 | S. cerevisiae deletion strains, locus YMR125W, strain sto1, active compounds read low 0.975 | S. cerevisiae deletion strains, locus YMR129W, active compounds read low 0.99 | S. cerevisiae deletion strains, locus YMR205C, strain PFK2, active compounds read low 0.937 | S. cerevisiae deletion strains, locus YMR223W, strain ubp8, active compounds read low 0.973 | S. cerevisiae deletion strains, locus YMR231W, strain pep5, active compounds read low 0.978 | S. cerevisiae deletion strains, locus YMR263W, strain SAP30, active compounds read low 0.997 and 0.98 | S. cerevisiae deletion strains, locus YMR307W, strain GAS1, active compounds read low 0.974 | S. cerevisiae deletion strains, locus YNL067W, strain RPL9B, active compounds read low 0.984 | S. cerevisiae deletion strains, locus YNL071W, strain lat1, active compounds read low 0.983 | S. cerevisiae deletion strains, locus YNL128W, strain TEP1, active compounds read low 1.01 and 1 | S. cerevisiae deletion strains, locus YNL153C, strain GIM3, active compounds read low 1.01 and 0.993 | S. cerevisiae deletion strains, locus YNL175C, strain NOP13, active compounds read low 1.01 | S. cerevisiae deletion strains, locus YNL197C, strain WHI3, active compounds read low 1 | S. cerevisiae deletion strains, locus YNL209W, strain ssb2, active compounds read low 0.981 | S. cerevisiae deletion strains, locus YNL224C, strain SQS1, active compounds read low 0.988 | S. cerevisiae deletion strains, locus YNL233W, strain BNI4, active compounds read low 0.997 | S. cerevisiae deletion strains, locus YNL248C, strain rpa49, active compounds read low 0.977 | S. cerevisiae deletion strains, locus YNL250W, strain rad50, active compounds read low 0.981 | S. cerevisiae deletion strains, locus YNL271C, strain bni1, active compounds read low 0.994 | S. cerevisiae deletion strains, locus YNL298W, strain CLA4, active compounds read low 0.988 | S. cerevisiae deletion strains, locus YNL307C, strain MCK1, active compounds read low 0.989 | S. cerevisiae deletion strains, locus YNL322C, strain KRE1 (second series), active compounds read low 0.956 | S. cerevisiae deletion strains, locus YNL322C, strain KRE1, active compounds read low 1 | S. cerevisiae deletion strains, locus YNR049C, strain mso1, active compounds read low 0.963 | S. cerevisiae deletion strains, locus YNR052C, strain pop2, active compounds read low 0.986 | S. cerevisiae deletion strains, locus YOL006C, strain TOP1, active compounds read low 1.02 | S. cerevisiae deletion strains, locus YOL012C, strain htz1 0.741 | S. cerevisiae deletion strains, locus YOL147C, strain pex11, active compounds read low 0.988 | S. cerevisiae deletion strains, locus YOR001W, strain rrp6, active compounds read low 1.02 | S. cerevisiae deletion strains, locus YOR061W, strain CKA2, active compounds read low 1 | S. cerevisiae deletion strains, locus YOR069W, strain VPS5, active compounds read low 0.995 | S. cerevisiae deletion strains, locus YOR070C, strain gyp1, active compounds read low 0.982 | S. cerevisiae deletion strains, locus YOR080W, strain dia2, active compounds read low 0.968 | S. cerevisiae deletion strains, locus YOR083W, strain WHI5 (second series), active compounds read low 1.01 | S. cerevisiae deletion strains, locus YOR083W, strain WHI5, active compounds read low 0.96 | S. cerevisiae deletion strains, locus YOR106W, strain vam3, active compounds read low 0.931 | S. cerevisiae deletion strains, locus YOR136W, strain idh2, active compounds read low 0.992 | S. cerevisiae deletion strains, locus YOR144C, strain elg1, active compounds read low 0.982 | S. cerevisiae deletion strains, locus YOR184W, strain ser1, active compounds read low 0.962 | S. cerevisiae deletion strains, locus YOR265W, strain rbl2, active compounds read low 0.984 | S. cerevisiae deletion strains, locus YOR270C, strain vph1, active compounds read low 0.924 | S. cerevisiae deletion strains, locus YOR290C, strain snf2, active compounds read low 0.965 | S. cerevisiae deletion strains, locus YOR316C, strain cot1, active compounds read low 0.977 | S. cerevisiae deletion strains, locus YPL051W, strain arl3, active compounds read low 0.987 | S. cerevisiae deletion strains, locus YPL055C, strain LGE1, active compounds read low 1.02 and 0.958 | S. cerevisiae deletion strains, locus YPL078C, strain atp4, active compounds read low 0.971 | S. cerevisiae deletion strains, locus YPL106C, strain sse1, active compounds read low 0.954 | S. cerevisiae deletion strains, locus YPL240C, strain hsp82, active compounds read low 0.993 | S. cerevisiae deletion strains, locus YPL241C, strain CIN2, active compounds read low 0.998 and 0.991 | S. cerevisiae deletion strains, locus YPR119W, strain clb2, active compounds read low 0.995 | S. cerevisiae deletion strains, locus YPR141C, strain kar3, active compounds read low 0.976 | S. cerevisiae deletion strains, locus YPR163C, strain tif3, active compounds read low 0.986 | S. cerevisiae deletion strains, locus YPR167C, strain met16, active compounds read low 0.995 | S. cerevisiae deletion strains, strain wtn01, active compounds read low 0.99 | S. cerevisiae strains, strain wild type, active compounds read low 0.977

— PubChem BioAssay AID1159580 (chemical genetic matrix, 2015)
